# Laboratory results taken from PubChem BioAssay (Tox21).
# Results filed as inconclusive are left out. Entries that show only a call come without a potency. Active and inactive are the calls of the source. Calls come from the whole dose curve; as a rule, active = well fitted cell-killing curve with a large enough effect in the repeat runs; inconclusive = weak or mixed curves, or effect the other way; inactive = flat fitted curve, though single readings scatter.
# Assay: qHTS RealTime-Glo MT Cell Viability Assay in HepG2 cells - 40 hour (AID 1224870); note: nearly all actives have a fitted effect of over 50% in size
# Details: RealTime-Glo luminescence; series mostly up to 76.8 µM
# Source text: National Center for Advancing Translational Sciences [NCATS]
# NIH Chemical Genomics Center [NCGC]
# U.S. Environmental Protection Agency [EPA]
# National Institutes of Environmental Health Sciences [NIEHS]
# National Toxicology Program [NTP]
# U.S. Food and Drug Administration [FDA]
# Measure of cell viability is critical in the cell-base assay. Analysis of cell viability is necessary for the characterization of cell responses to cytotoxic drugs and environmental stress. A RealTime-Glo MT Cell Viability Assay to monitor cell viability in real time of continues cell culture during 40 hours of compound treatment was used to screen Tox21 10K library compounds in HepG2 cells. The RealTime-Glo MT Cell Viability Assay is a nonlytic, homogeneous, bioluminescent method to measure cell viability in real time using a simple, plate-based method. The assay involves adding NanoLuc luciferase and a cell-permeant prosubstrate to cells in culture. Viable cells reduce the proprietary prosubstrate to generate a substrate for NanoLuc luciferase. This substrate diffuses from cells into the surrounding culture medium, where it is rapidly used by the NanoLuc Enzyme to produce a luminescent signal. The signal correlates with the number of viable cells, making the assay well suited for cytotoxicity studies.
# Tox21 Assay Protocol Summary:
# The mixture of HepG2 cell suspension and reagents were dispensed at 600cells/6 ul/well in 1536-well tissue culture treated black solid bottom plates using a Multidrop dispenser. After the assay plates were incubated at a 37 C/5% CO2 incubator for 5 hours, 23 nL of compounds dissolved in DMSO, positive and negative controls was transferred to the assay plate by a pintool work station. The plates were incubated at 37 C for 40 hours. The luminescence intensity were measured at 0h, 8h, 16h, 24h, 32h and 40h time points using ViewLux plate reader during compound treatment.
SMILES,Potency,"activity change, negative = cytotoxic"
O=C(OCCCCCOC(=O)c1ccccc1)c1ccccc1,inactive,–
C=CC(=O)NC(C)(C)C,inactive,–
CC1=CC(=C(c2ccc(N)cc2)c2ccc(N)cc2)C=CC1=N,–,-1.71% [at 6.97 µM] (inactive)
O=C(Cl)c1cc(Cl)cc(Cl)c1,inactive,–
O=c1[nH]nc(-c2ccc([N+](=O)[O-])o2)o1,inactive,–
CCOc1ccc(NC(C)=O)cc1N,inactive,–
CC(C)NC(=O)c1ccccc1N,inactive,–
CCCC(=O)OCc1ccccc1,inactive,–
CCCCOc1ccc(N)cc1,inactive,–
O=C(O)c1ccccc1[N+](=O)[O-],inactive,–
NCCOCCOCCN,inactive,–
CC1(COc2ccc(CC3SC(=O)NC3=O)cc2)CCCCC1 (stereo not given),inactive,–
Cc1c(Cl)cccc1[N+](=O)[O-],inactive,–
SCCOCCOCCS,inactive,–
COc1ccc(/C=C/S(=O)(=O)NC(=O)c2ccc(C)cc2Cl)cc1,inactive,–
Clc1ccccc1-c1nc(-c2ccncc2)no1,inactive,–
C1CCN(CN2CCCCC2)CC1,inactive,–
N#Cc1ccc(CC(=O)c2cccc(C(F)(F)F)c2)cc1,inactive,–
CC(COc1ccccc1)NC(C)C(O)c1ccc(O)cc1 (stereo not given),inactive,–
NC(=O)c1ccccc1,inactive,–

SMILES,Potency,"activity change, negative = cytotoxic"
CCC(=O)O[C@@H]1C[C@H]2CC[C@]1(C)C2(C)C,inactive,–
CCC1=C(C)CN(C(=O)NCCc2ccc(S(=O)(=O)NC(=O)NC3CCC(C)CC3)cc2)C1=O (stereo not given),inactive,–
CC(O)C(C)O (stereo not given),inactive,–
CC1=C(C)C(=O)C(CCCCC#CCCCC#CCO)=C(C)C1=O,inactive,–
O=C(NC1CCN(CCc2c[nH]c3ccccc23)CC1)c1ccccc1,inactive,–
Nc1ncnc2c1ncn2[C@@H]1O[C@H](CO)[C@@H](O)[C@H]1O,inactive,–
CC(=O)Nc1ccn(C2COC(COC(=O)c3ccccc3)O2)c(=O)n1 (stereo not given),inactive,–
CC(C)=CCC[C@H](C)CCO,inactive,–
COc1ccc(C(=O)c2ccc(C)cc2)c(O)c1,inactive,–
CCOC(C)OCC,inactive,–
O=C1OC(=O)C2CC=CCC12 (stereo not given),inactive,–
FC(F)(Cl)C(F)(Cl)Cl,inactive,–
CC(C)CCCCCCCOC(=O)c1ccc(C(=O)OCCCCCCCC(C)C)c(C(=O)OCCCCCCCC(C)C)c1,inactive,–
c1ccc(CCNc2nc(-c3ccccc3)cs2)cc1,inactive,–
CC(C)(C(=O)O)c1ccc(C(O)CCCN2CCC(C(O)(c3ccccc3)c3ccccc3)CC2)cc1 (stereo not given),inactive,–
CCCCCCCCCC(C)C=O (stereo not given),inactive,–
C/C=C1\[C@H]2C=C(C)C[C@]1(N)c1ccc(=O)[nH]c1C2,inactive,–
CC(C)(C)c1cc(C=O)cc(C(C)(C)C)c1O,inactive,–
FC1(F)C(F)(F)C(F)(F)C2(F)C(F)(C1(F)F)C(F)(F)C(F)(F)C1(F)C(F)(F)C(F)(F)C(F)(F)C(F)(F)C12F (stereo not given),inactive,–
O=C(c1ccc(Cl)cc1)c1ccc(Cl)cc1,inactive,–
